Measurements from ChEMBL document CHEMBL3988442, “University of Dundee, Small-Polar-MMV Screening Library” (2021).
About 13,000 (27%) of roughly 48,000 compounds showed an effect of 50% or more. Some of the results follow.

Each compound was assayed on Wolbachia pipientis (assay: Anti-Wolbachia Cell-Based Screen). Details: 5 µM.
Assay type: functional
Parameters: scale not given: in the data most compounds retested in dose-response had high values

Compared with `Cc1cnn(CCCNC(=O)C2CCCCN2Cc2cccnc2)c1` (stereo not given), `Cn1cc(-c2ccc(C3CCCCN3Cc3cccnc3)cn2)cn1` (stereo not given) is higher in “Percent Effect” value: 8.943% for the first, 97.17% for the second.

First: Cn1cc(CN2CCCCC2c2ccc(-c3cccc(F)c3)nc2)cn1 (stereo not given)
Second: Cn1cc(CN2CCCCC2c2ccc(-c3cccc(Cl)c3)nc2)cn1 (stereo not given)
The “Percent Effect” value of the first is lower: 28.65% for the first, 64.04% for the second.

Going from `Cn1c(Cl)cnc1CN1CCCC1c1ccc2c(c1)OCCO2` (stereo not given) to `Cn1cc(CN2CCCCC2c2ccc(-c3cnn(C)c3)nc2)cn1` (stereo not given), the “Percent Effect” value rises from -20.61% to 49.11%.

Going from `CN(CC(=O)Nc1ccccc1)C(=O)CN(C)c1ccc(Cl)cn1` to `O=C(CCNC(=O)c1ccoc1)Nc1ccccc1F`, the “Percent Effect” value rises from -3.187% to -1.29%.

First: CSc1ncc(CNCC2(N3CCCCC3)Cc3ccccc3C2)cn1
Second: Cc1nc(CNCc2ccc(N3CCN(C)CC3)nc2)cs1
The “Percent Effect” value of the first is lower: -2.025% for the first, -1.26% for the second.

Compared with `Cc1noc(CS(=O)(=O)c2cc(F)ccc2F)n1`, `Cc1ccc(F)cc1S(=O)(=O)NCc1cccc(CS(C)(=O)=O)c1` is lower in “Percent Effect” value: 2.12% for the first, -14.38% for the second.

First: Nc1nccc(N2CCNC(C(=O)NCc3ccccn3)C2)n1 (stereo not given)
Second: O=C(NCc1ccncc1)C1CN(c2nc3ccccc3s2)CCN1 (stereo not given)
The “Percent Effect” value of the first is lower: -0.8592% for the first, 6.015% for the second.

Going from `O=C(NCc1ccccc1)C1CN(c2ccccn2)CCO1` (stereo not given) to `Cc1cnc(N2CCOC(C(=O)NCc3ccccc3)C2)s1` (stereo not given), the “Percent Effect” value falls from 195.5% to 138.3%.

Going from `CCC1CN(C(=O)c2cnc(-c3ccccc3)s2)CCO1` (stereo not given) to `O=C(Cc1cccs1)N1CCCC(CNS(=O)(=O)Cc2ccccc2)C1` (stereo not given), the “Percent Effect” value rises from -14.04% to -8.788%.

First: O=C(NC[C@H]1OC[C@@H]2CCN(c3ccccn3)C[C@@H]21)c1ccco1
Second: O=C1N[C@@H]2CCN(C(=O)c3ccccc3)[C@@H]2C(=O)N1Cc1ccccc1
The “Percent Effect” value of the first is lower: -8.109% for the first, -7.073% for the second.

First: CN(C)c1ccccc1C(=O)N1C[C@@H](CN2CCOCC2)[C@@H](CO)C1
Second: CSCc1cccc(S(=O)(=O)NCCCN2CCOCC2)c1
The “Percent Effect” value of the first is higher: 9.943% for the first, -6.624% for the second.

Going from `N#Cc1ncn(CCS(=O)(=O)c2ccc(Cl)cc2)n1` to `N#Cc1ncn(CCS(=O)(=O)c2ccc(Br)cc2)n1`, the “Percent Effect” value rises from -0.6249% to 14.03%.

Going from `N#Cc1ncn(CCC(=O)Nc2ccccc2F)n1` to `N#Cc1ncn(CCC(=O)Nc2ccc(Cl)cc2F)n1`, the “Percent Effect” value falls from 141.3% to 11.11%.

First: N#Cc1ncn(CCC(=O)Nc2ccc(F)c(F)c2)n1
Second: N#Cc1ncn(CCC(=O)Nc2cccc(Cl)c2)n1
The “Percent Effect” value of the first is higher: 100.3% for the first, 93.03% for the second.

First: N#Cc1ncn(CCS(=O)(=O)c2ccccc2)n1
Second: N#Cc1ncn(CCC(=O)Nc2c(Cl)cccc2Cl)n1
The “Percent Effect” value of the first is higher: 11.97% for the first, -3.932% for the second.

First: N#Cc1ncn(CCC(=O)Nc2cc(Cl)ccc2Cl)n1
Second: N#Cc1ncn(CC(=O)Nc2cc(Cl)ccc2F)n1
The “Percent Effect” value of the first is higher: 94.62% for the first, -2.838% for the second.

Going from `Cc1ccc(F)cc1NC(=O)CCn1cncn1` to `CC(=O)N1CCN(CCNS(=O)(=O)c2cc(F)ccc2C)CC1`, the “Percent Effect” value rises from -7.237% to 96.01%.

Going from `CCCC1CCN(C(=O)c2coc(COc3ccc(OC)cc3)n2)C1` (stereo not given) to `COc1ccc(C[C@H]2CN(Cc3ccoc3)CC[C@H]2OC)cc1.O=C(O)C(F)(F)F`, the “Percent Effect” value rises from 13.18% to 63.46%.

Compared with `CCOc1c(Br)cc(CNC(C)c2nnc3n2CCC3)cc1OC` (stereo not given), `CC(=O)N1CCN(CCNc2ncc(Br)cc2C)CC1` is higher in “Percent Effect” value: -3.79% for the first, 3.175% for the second.

First: O=C(c1cc(COc2ccc3c(c2)OCO3)[nH]n1)N1CCCO1
Second: O=C(c1cnc(Cc2c(Cl)cccc2Cl)nc1O)N1CCNCC1
The “Percent Effect” value of the first is lower: -2.662% for the first, 20.47% for the second.

First: COc1ccc(C[C@H]2CN(C3CCOCC3)CC[C@@H]2OCC2CC2)cc1.O=C(O)C(F)(F)F
Second: COc1ccc(C[C@H]2CN(C3CCOCC3)CC[C@H]2OCC2CC2)cc1.O=C(O)C(F)(F)F
The “Percent Effect” value of the first is higher: -34.49% for the first, -41.15% for the second.

First: COc1ccc(CN2C[C@@H]3CN(Cc4ccoc4)C[C@@H]3C2=O)cc1.O=C(O)C(F)(F)F
Second: COc1ccc(C[C@H]2CN(Cc3ccoc3)CC[C@@H]2OC)cc1.O=C(O)C(F)(F)F
The “Percent Effect” value of the first is lower: -0.9609% for the first, 76.48% for the second.

First: COc1ccc(CN2CCN(S(=O)(=O)c3cc(C(=O)O)cs3)CC2)cc1
Second: CC(=O)N1CCN(CCNS(=O)(=O)c2cccc(F)c2)CC1
The “Percent Effect” value of the first is lower: 1.54% for the first, 146.4% for the second.

First: Cc1cc(-c2nn(C)c(Cl)c2CN2CCOCC2CC(=O)O)no1 (stereo not given)
Second: Cn1ncc2ccc(C3CCCN(C(=O)Cc4cccs4)C3)nc21 (stereo not given)
The “Percent Effect” value of the first is lower: 1.04% for the first, 73.59% for the second.

Compared with `CCCS(=O)(=O)c1ncc(CN2CCC(C)CC2)n1CC1CCCO1` (stereo not given), `CC1CCN(CCCNS(=O)(=O)c2cccc(F)c2)CC1.Cl` is higher in “Percent Effect” value: -5.004% for the first, 5.28% for the second.

Compared with `CC(=O)N1CCN(CCNS(=O)(=O)c2cc(F)cc(F)c2)CC1`, `CC(=O)N1CCN(CCNS(=O)(=O)c2ccc(F)c(F)c2)CC1` is higher in “Percent Effect” value: 102.1% for the first, 114.9% for the second.

First: CC(=O)N1CCN(CCCSCc2ccccc2)CC1
Second: CC(=O)N1CCN(CCNS(=O)(=O)c2c(F)cccc2F)CC1
The “Percent Effect” value of the first is lower: -1.866% for the first, 115.2% for the second.

Going from `O=S(=O)(NCCC(O)c1cccs1)c1c(F)cccc1F` (stereo not given) to `CS(=O)(=O)Cc1cccc(CNS(=O)(=O)c2ccc(F)c(F)c2)c1`, the “Percent Effect” value falls from 0.3394% to -9.477%.

Going from `O=S(=O)(NCCCN1CCCC1)c1cc(F)cc(F)c1` to `CC1CCN(CCCNS(=O)(=O)c2cc(F)cc(F)c2)CC1.Cl`, the “Percent Effect” value falls from -0.6955% to -12.88%.

First: CN(CCCNS(=O)(=O)N1CCC2(CC1)OCCO2)c1ccccc1
Second: O=S(=O)(NCCN1CC=CC1)c1ccc(Cl)cc1
The “Percent Effect” value of the first is higher: 15.24% for the first, -10.33% for the second.

First: CNc1ccnc(N2C[C@@H]3CC[C@H](C2)N(CCOC)C3=O)n1
Second: COCC1CN(C(=O)Cc2cccs2)Cc2c1cnn2C (stereo not given)
The “Percent Effect” value of the first is higher: -5.532% for the first, -7.933% for the second.

Compared with `Cn1cc(CN2CCO[C@H]3CN(Cc4ccsc4)C[C@H]32)cn1`, `Cn1ncc2ccc(C3CCCN(Cc4ccsc4)C3)nc21` (stereo not given) is higher in “Percent Effect” value: -4.934% for the first, 178.8% for the second.

In the case of `Cn1ncc2ccc(C3CCCN(Cc4cccs4)C3)nc21` (stereo not given), the “Percent Effect” value is reported as 161.9%.
